The record followed here is article PMC7862700, “An all-to-all approach to the identification of sequence-specific readers for epigenetic DNA modifications on cytosine”.

What all share (test): DAPPL (digital affinity profiling via proximity ligation, sequencing); 10 mM Tris-HCl pH 7.5, 50 mM NaCl, 1 mM DTT, 4% glycerol, room temperature, 30 min; GST-TFs on glutathione beads, 16-mer random dsDNA library, 0.1% formaldehyde crosslink after washing; high values mean tight binding
The target of one assay is T1, FEV (Homo sapiens, UniProt Q99581 1-238).
T1 sequence: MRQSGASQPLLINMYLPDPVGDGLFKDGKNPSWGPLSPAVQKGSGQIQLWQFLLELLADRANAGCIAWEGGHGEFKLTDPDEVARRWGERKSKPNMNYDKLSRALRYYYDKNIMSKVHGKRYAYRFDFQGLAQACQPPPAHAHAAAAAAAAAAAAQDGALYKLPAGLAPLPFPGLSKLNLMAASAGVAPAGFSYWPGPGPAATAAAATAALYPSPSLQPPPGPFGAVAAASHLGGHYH
As to conditions: protein: recombinant; tags: N-terminal GST; dsDNA, one strand shown. In outline:
(§1)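 In yeast, human transcription factors were expressed with a GST fusion, then pulled down on glutathione beads and given DNA barcodes. Pooled with a tag-only sample, they were exposed to 200 nmole of a 16-mer random double-stranded DNA library (Tris/NaCl/DTT/glycerol buffer, room temperature, 30 min), washed, crosslinked with 0.1% formaldehyde, proximity-ligated using BsaI/T4 ligase for 1 h at 37 °C, PCR-amplified and read on an Illumina NextSeq500. Each hexamer's frequency of reads for a factor, divided by the matching frequency for the tag-only sample, gives the binding signal.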

The next assay deals with ETV5 (Homo sapiens, UniProt P41161 1-510). As to conditions: protein: recombinant; tags: N-terminal GST; dsDNA, one strand shown. In short, it runs like this: as §1
The target of a further assay is HSF1 (Homo sapiens, UniProt Q00613 1-529). As to conditions: protein: recombinant; tags: N-terminal GST; chain copies: 3; dsDNA, one strand shown. In short, it runs like this: as §1
In the next assay the target is T2, SPIC (Homo sapiens, UniProt Q8N5J4 1-248).
T2 sequence: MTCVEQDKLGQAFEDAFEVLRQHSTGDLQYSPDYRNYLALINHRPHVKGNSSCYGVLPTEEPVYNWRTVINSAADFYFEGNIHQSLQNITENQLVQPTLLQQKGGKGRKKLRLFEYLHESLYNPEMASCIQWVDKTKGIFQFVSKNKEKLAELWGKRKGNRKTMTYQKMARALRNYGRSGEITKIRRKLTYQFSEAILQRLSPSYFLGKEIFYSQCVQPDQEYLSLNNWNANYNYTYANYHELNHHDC
As to conditions: protein: recombinant; tags: N-terminal GST; dsDNA, one strand shown. In outline: as §1

A further assay deals with ELF4 (Homo sapiens, UniProt Q99607 1-663). As to conditions: protein: recombinant; tags: N-terminal GST; dsDNA, one strand shown. In outline:
as §1

Another assay has as its target T3, ELK4 (Homo sapiens, UniProt P28324-2 1-405).
T3 sequence: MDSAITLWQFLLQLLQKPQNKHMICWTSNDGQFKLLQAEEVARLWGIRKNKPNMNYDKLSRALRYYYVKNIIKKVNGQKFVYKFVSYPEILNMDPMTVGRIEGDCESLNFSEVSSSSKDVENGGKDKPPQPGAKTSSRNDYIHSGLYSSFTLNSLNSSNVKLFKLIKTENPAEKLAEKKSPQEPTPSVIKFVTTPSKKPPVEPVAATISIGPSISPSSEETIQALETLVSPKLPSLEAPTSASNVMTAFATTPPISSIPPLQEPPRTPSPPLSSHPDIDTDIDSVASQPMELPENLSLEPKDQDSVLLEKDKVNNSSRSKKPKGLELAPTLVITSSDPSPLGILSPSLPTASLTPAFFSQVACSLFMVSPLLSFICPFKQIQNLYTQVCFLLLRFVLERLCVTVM
As to conditions: protein: recombinant; tags: N-terminal GST; dsDNA, one strand shown. In outline: as §1

The target of the next assay is T4, ETV2 (Homo sapiens, UniProt O00321 1-342).
T4 sequence: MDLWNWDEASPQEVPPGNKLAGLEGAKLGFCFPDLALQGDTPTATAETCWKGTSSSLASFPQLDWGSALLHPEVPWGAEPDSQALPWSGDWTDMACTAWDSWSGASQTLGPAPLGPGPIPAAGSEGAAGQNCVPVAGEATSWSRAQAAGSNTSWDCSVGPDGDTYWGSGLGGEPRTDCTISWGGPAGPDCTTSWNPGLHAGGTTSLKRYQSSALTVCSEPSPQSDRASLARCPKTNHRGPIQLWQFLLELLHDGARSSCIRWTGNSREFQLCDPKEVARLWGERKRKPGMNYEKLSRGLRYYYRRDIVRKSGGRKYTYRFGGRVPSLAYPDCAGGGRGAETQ
As to conditions: protein: recombinant; tags: N-terminal GST; dsDNA, one strand shown. In short, it runs like this:
as §1

A further assay concerns the target T5, ELF3 (Homo sapiens, UniProt P78545 1-371).
T5 sequence: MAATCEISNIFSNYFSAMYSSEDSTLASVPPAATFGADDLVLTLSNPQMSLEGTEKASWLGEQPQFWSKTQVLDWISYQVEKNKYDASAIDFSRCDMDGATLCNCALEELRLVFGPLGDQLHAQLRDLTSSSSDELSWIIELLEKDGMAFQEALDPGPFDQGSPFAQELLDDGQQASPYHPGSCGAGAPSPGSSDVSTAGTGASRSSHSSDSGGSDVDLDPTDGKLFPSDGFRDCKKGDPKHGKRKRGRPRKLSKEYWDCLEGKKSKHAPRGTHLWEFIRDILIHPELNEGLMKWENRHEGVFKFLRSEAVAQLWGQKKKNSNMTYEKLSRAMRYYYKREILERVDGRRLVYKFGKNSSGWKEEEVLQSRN
As to conditions: protein: recombinant; tags: N-terminal GST; dsDNA, one strand shown. In outline: as §1

The next assay deals with CRX (Homo sapiens, UniProt O43186 1-299). As to conditions: protein: recombinant; tags: N-terminal GST; dsDNA, one strand shown. In short, it runs like this: as §1
For a further assay, the target named is ETV1 (Homo sapiens, UniProt P50549 1-477). As to conditions: protein: recombinant; tags: N-terminal GST; dsDNA, one strand shown. In short, it runs like this: as §1
Another assay addresses T6, ERF (Homo sapiens, UniProt P50548 1-548).
T6 sequence: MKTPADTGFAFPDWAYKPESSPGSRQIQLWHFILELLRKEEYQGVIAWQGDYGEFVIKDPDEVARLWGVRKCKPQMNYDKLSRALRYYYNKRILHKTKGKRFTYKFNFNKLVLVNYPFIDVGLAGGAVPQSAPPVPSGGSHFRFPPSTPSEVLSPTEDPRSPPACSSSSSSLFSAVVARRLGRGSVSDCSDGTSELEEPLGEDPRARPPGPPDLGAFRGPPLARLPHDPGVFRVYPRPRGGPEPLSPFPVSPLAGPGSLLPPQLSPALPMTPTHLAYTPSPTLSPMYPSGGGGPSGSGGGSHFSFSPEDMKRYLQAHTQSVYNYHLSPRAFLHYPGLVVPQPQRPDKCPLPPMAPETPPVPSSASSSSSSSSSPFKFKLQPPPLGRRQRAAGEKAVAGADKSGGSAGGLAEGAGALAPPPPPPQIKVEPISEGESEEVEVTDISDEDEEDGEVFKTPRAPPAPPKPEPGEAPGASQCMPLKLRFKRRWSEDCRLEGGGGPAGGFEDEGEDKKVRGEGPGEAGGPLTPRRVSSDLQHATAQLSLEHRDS
As to conditions: protein: recombinant; tags: N-terminal GST; dsDNA, one strand shown. In outline:
as §1

A further assay deals with T7, ETV3L (Homo sapiens, UniProt Q6ZN32 1-361).
T7 sequence: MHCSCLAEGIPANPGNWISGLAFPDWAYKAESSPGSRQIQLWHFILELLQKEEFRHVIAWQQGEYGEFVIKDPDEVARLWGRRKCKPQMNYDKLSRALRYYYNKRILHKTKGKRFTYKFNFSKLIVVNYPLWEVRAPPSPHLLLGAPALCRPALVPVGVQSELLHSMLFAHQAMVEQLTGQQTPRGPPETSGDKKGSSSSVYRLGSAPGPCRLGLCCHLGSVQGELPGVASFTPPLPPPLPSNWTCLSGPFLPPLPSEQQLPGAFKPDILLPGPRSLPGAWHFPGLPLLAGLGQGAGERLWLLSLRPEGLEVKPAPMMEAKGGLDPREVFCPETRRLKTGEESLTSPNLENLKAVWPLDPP
As to conditions: protein: recombinant; tags: N-terminal GST; dsDNA, one strand shown. In outline: as §1

In the next assay the target is T8, ETS2 (Homo sapiens, UniProt P15036 1-469).
T8 sequence: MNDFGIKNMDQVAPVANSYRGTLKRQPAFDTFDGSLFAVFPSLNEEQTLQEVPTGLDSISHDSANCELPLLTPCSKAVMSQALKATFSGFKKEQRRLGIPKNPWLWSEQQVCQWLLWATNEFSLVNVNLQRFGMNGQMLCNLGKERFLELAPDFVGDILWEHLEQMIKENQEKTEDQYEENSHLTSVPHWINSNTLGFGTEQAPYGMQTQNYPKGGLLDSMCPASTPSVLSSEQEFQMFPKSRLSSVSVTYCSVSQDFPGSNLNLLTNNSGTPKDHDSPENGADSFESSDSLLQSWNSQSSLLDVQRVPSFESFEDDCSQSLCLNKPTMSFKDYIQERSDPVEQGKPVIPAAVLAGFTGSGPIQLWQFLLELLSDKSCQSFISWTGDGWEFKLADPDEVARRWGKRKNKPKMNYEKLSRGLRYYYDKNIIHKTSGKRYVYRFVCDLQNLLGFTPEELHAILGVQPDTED
As to conditions: protein: recombinant; tags: N-terminal GST; dsDNA, one strand shown. In short, it runs like this:
as §1

In a further assay the target is T9, SPDEF (Homo sapiens, UniProt O95238 1-335).
T9 sequence: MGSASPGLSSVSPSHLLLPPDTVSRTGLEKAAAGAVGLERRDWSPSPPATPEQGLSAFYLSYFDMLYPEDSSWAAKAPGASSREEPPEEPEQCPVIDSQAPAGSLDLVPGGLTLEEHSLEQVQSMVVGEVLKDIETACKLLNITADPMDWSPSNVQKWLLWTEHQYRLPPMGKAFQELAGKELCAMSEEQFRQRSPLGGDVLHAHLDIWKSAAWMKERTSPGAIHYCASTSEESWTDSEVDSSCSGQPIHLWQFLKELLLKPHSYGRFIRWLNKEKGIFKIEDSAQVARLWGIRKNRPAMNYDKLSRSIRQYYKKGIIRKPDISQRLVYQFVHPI
As to conditions: protein: recombinant; tags: N-terminal GST; dsDNA, one strand shown. In outline:
as §1

For the next assay, the target named is T10, ETV7 (Homo sapiens, UniProt Q9Y603 1-341).
T10 sequence: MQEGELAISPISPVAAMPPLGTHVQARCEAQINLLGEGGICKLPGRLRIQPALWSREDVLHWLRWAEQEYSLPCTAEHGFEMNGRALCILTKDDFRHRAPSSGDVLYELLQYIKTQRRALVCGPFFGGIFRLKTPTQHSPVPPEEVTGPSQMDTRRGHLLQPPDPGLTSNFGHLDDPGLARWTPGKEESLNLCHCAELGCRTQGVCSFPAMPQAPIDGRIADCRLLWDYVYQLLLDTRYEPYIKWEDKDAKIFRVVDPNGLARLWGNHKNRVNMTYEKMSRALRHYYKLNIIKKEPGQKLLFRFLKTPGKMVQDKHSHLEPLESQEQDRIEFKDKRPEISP
As to conditions: protein: recombinant; tags: N-terminal GST; dsDNA, one strand shown. In outline: as §1

A further assay deals with T11, ELF5 (Homo sapiens, UniProt Q9UKW6-2 1-255).
T11 sequence: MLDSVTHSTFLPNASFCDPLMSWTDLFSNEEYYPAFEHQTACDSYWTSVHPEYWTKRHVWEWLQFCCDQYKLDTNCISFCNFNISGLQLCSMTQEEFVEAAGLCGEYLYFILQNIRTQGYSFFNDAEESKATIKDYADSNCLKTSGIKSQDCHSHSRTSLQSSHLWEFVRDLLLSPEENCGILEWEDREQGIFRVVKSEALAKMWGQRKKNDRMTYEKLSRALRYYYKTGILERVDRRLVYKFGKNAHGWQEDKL
As to conditions: protein: recombinant; tags: N-terminal GST; dsDNA, one strand shown. In outline:
as §1

The target of a further assay is T12, ETV3 (Homo sapiens, UniProt P41162-2 1-143).
T12 sequence: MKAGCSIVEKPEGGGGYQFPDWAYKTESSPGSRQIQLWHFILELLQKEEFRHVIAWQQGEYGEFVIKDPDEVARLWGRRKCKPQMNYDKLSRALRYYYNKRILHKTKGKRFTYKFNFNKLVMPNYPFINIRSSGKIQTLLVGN
As to conditions: protein: recombinant; tags: N-terminal GST; dsDNA, one strand shown. In short, it runs like this: as §1

Another assay concerns the target ETV6 (Homo sapiens, UniProt P41212 1-452). As to conditions: protein: recombinant; tags: N-terminal GST; dsDNA, one strand shown. In outline: as §1

Chain of CRX (O43186 whole entry): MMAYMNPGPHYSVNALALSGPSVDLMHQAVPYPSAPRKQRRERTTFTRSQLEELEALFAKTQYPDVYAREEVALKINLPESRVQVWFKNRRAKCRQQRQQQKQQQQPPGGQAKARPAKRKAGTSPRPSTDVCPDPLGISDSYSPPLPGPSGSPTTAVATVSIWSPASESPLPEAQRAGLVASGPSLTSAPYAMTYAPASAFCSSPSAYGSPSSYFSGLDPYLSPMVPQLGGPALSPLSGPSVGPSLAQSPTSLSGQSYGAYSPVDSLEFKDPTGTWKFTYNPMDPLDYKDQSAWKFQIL
Chain of HSF1 (Q00613 whole entry): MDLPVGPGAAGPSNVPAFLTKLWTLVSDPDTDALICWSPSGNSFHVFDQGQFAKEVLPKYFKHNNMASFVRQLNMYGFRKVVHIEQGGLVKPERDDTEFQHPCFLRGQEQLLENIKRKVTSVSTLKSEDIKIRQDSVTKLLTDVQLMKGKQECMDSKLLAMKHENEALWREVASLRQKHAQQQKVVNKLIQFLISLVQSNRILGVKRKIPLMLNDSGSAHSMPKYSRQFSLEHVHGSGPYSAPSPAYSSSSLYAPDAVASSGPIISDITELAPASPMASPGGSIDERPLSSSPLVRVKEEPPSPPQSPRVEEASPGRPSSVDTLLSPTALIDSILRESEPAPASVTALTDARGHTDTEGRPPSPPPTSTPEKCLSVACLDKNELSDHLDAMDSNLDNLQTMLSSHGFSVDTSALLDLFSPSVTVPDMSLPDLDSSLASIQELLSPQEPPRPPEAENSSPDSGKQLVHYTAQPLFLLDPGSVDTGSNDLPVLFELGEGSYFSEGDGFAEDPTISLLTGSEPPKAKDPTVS
Chain of ETV5 (P41161 whole entry): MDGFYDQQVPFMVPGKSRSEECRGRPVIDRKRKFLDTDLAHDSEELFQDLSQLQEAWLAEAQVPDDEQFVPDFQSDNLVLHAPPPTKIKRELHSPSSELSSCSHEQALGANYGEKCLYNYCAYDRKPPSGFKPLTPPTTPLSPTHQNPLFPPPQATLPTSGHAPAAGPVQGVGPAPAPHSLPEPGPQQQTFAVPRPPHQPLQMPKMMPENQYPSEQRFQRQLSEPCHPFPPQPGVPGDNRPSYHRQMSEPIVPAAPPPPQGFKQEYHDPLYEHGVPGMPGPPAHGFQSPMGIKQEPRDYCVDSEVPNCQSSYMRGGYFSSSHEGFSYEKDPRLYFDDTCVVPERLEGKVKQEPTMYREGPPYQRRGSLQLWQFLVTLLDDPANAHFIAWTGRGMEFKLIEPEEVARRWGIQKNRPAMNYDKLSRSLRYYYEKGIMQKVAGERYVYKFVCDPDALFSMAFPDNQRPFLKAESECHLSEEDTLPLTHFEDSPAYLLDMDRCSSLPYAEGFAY
Chain of ETV6 (P41212 whole entry): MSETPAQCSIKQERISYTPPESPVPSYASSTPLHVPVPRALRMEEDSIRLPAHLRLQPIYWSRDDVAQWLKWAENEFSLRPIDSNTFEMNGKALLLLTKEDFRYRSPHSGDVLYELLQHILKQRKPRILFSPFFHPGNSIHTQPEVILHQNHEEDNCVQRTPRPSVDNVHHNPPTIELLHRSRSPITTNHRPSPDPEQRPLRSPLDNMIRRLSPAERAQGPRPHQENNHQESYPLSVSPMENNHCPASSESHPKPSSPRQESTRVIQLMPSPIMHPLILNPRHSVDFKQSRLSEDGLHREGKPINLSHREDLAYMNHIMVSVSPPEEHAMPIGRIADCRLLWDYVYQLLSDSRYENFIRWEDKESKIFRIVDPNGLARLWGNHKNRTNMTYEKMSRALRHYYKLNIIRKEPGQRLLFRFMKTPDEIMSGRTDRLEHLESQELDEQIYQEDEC
Chain of ELF4 (Q99607 whole entry): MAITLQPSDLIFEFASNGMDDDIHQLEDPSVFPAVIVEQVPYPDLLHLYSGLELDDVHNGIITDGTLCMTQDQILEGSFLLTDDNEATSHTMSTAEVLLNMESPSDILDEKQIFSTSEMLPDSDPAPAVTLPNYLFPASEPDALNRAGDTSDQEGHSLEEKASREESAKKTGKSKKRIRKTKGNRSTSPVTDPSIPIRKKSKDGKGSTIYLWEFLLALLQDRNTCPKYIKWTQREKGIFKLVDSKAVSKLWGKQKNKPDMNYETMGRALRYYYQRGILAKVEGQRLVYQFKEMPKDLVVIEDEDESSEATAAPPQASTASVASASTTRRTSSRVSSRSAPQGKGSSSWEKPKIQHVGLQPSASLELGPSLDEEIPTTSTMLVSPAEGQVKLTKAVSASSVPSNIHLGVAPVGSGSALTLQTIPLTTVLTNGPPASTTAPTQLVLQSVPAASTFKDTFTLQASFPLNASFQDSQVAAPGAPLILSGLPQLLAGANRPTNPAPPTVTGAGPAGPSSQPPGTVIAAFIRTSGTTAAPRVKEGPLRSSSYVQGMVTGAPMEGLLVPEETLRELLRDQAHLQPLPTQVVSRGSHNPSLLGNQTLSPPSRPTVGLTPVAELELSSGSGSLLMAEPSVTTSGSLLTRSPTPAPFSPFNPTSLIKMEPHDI
Chain of ETV1 (P50549 whole entry): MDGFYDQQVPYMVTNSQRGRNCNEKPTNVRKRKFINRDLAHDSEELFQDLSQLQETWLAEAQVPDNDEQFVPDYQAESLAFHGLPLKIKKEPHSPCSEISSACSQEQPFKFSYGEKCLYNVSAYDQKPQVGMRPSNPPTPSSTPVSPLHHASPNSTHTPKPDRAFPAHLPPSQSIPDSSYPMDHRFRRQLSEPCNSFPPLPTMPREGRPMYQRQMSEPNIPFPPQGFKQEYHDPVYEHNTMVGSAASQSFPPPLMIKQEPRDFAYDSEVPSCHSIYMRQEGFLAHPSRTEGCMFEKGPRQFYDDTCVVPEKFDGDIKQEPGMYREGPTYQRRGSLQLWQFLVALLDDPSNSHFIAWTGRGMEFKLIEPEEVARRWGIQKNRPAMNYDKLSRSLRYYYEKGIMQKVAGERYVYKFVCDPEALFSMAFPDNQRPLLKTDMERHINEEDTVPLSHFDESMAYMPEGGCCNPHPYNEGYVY

Regarding CTACCA, the binding signal with FEV was 1.14 fold enrichment (6-mer frequency, TF over GST control); with ETV5, 1.2 fold enrichment (6-mer frequency, TF over GST control); in the assay with HSF1, 1.24 fold enrichment (6-mer frequency, TF over GST control); in the assay with SPIC, 1.14 fold enrichment (6-mer frequency, TF over GST control); in the assay with ELF4, 1.39 fold enrichment (6-mer frequency, TF over GST control); with ELK4, 1.24 fold enrichment (6-mer frequency, TF over GST control). The binding signal was 1.1 fold enrichment (6-mer frequency, TF over GST control) with ETV2; 1.17 fold enrichment (6-mer frequency, TF over GST control) in the assay with ELF3; 1.09 fold enrichment (6-mer frequency, TF over GST control) in the assay with CRX; 1.27 fold enrichment (6-mer frequency, TF over GST control) with ETV1; 1.26 fold enrichment (6-mer frequency, TF over GST control) with ERF; 1.21 fold enrichment (6-mer frequency, TF over GST control) in the assay with ETV3L. Further, the binding signal is 1.26 fold enrichment (6-mer frequency, TF over GST control) in the assay with ETS2; 1.23 fold enrichment (6-mer frequency, TF over GST control) with SPDEF; 1.29 fold enrichment (6-mer frequency, TF over GST control) with ETV7; 1.26 fold enrichment (6-mer frequency, TF over GST control) with ELF5; 1.21 fold enrichment (6-mer frequency, TF over GST control) with ETV3; 1.26 fold enrichment (6-mer frequency, TF over GST control) with ETV6.
